About 83,000 compounds went through this panel and 20% of them were active in at least one assay; those are over-represented in the sample as a whole.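 Values shown are percent growth following 48 h exposure of cells in 96-well plates to a single concentration of compound; below 10 was considered active.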 A number with no mark means an inactive call. Activity calls are given as the source filed them.
Key:
Test in all cases: NCI-60 one-dose screen, 48 h (100 = growth as untreated, 0 = no growth, -100 = all killed)
Conditions in all cases: 10 µM unless noted
HCT-15 colon = tested on: HCT-15 colon
HT29 colon = tested on: HT29 colon
SNB-75 CNS = tested on: SNB-75 CNS
SNB-19 CNS = tested on: SNB-19 CNS
U251 CNS = tested on: U251 CNS
PC-3 prostate = tested on: PC-3 prostate
SK-MEL-5 melanoma = tested on: SK-MEL-5 melanoma
UACC-62 melanoma = tested on: UACC-62 melanoma
LOX IMVI melanoma = tested on: LOX IMVI melanoma
SK-MEL-28 melanoma = tested on: SK-MEL-28 melanoma
SK-MEL-2 melanoma = tested on: SK-MEL-2 melanoma
SN12C renal = tested on: SN12C renal
TK-10 renal = tested on: TK-10 renal
ACHN renal = tested on: ACHN renal
CAKI-1 renal = tested on: CAKI-1 renal
A498 renal = tested on: A498 renal
CCRF-CEM leukemia = tested on: CCRF-CEM leukemia
MOLT-4 leukemia = tested on: MOLT-4 leukemia
EKVX NSCLC = tested on: EKVX NSCLC
UO-31 renal = tested on: UO-31 renal

SMILES	growth (HCT-15 colon)	growth (HT29 colon)	growth (SNB-75 CNS)	growth (SNB-19 CNS)	growth (U251 CNS)	growth (PC-3 prostate)	growth (SK-MEL-5 melanoma)	growth (UACC-62 melanoma)	growth (LOX IMVI melanoma)	growth (SK-MEL-28 melanoma)	growth (SK-MEL-2 melanoma)	growth (SN12C renal)	growth (TK-10 renal)	growth (ACHN renal)	growth (CAKI-1 renal)	growth (A498 renal)	growth (CCRF-CEM leukemia)	growth (MOLT-4 leukemia)	growth (EKVX NSCLC)	growth (UO-31 renal)
N#C/C(=N\Nc1ccccc1)C(=O)Nc1cc(-c2ccccc2)nn1-c1ccccc1	13.1%	31.5%	68.2%	14.6%	8.34% (active)	10%	-27.5% (active)	14.2%	52.9%	44.9%	22.6%	3.41% (active)	38.6%	39%	37.9%	1.62% (active)	26.6%	33.3%	–	–
CCCCCCCCCCCCCCCCCCOc1ccccc1CC(=O)OCC[N+]1(C)CCCCC1	86.3%	31.7%	46.3%	50.6%	36.9%	–	-2.94% (active)	33.8%	1.71% (active)	62.5%	80.3%	24.2%	66.2%	94.7%	65.5%	–	6.32% (active)	6.43% (active)	63.1%	73.8%
C/C(=N\NC(=O)c1ccc(C(C)(C)C)cc1)c1ccc(O)cc1O	16.5%	25.3%	54.7%	40.1%	25.2%	–	-41.9% (active)	14.1%	-4.95% (active)	36.1%	42.8%	33.7%	40.5%	16.5%	17.1%	42.3%	14.5%	18.2%	22%	16.8%
COc1cccc(C2C(C#N)=C(N)Oc3c2ccc2ccccc32)c1 (stereo not drawn)	9.22% (active)	7.48% (active)	79.8%	37.3%	24.6%	–	-1.37% (active)	37.6%	14.6%	69.3%	40%	24.2%	62%	25.8%	30.1%	45.1%	8.64% (active)	12.3%	53.1%	43%
O=C(COc1ccc(/C=C2\Oc3ccccc3C2=O)cc1)Nc1nccs1	104%	107%	51.3%	102%	90.9%	–	105%	90.6%	85.1%	129%	93.6%	90.3%	134%	107%	68.9%	116%	0% (active)	42.3%	84%	-39.8% (active)
O=[N+]([O-])c1ccc(N/N=C\c2cc(Cl)ccc2O)nc1	26%	50.9%	70.1%	44.8%	33%	24.5%	4.09% (active)	11.2%	22.6%	55.3%	44.3%	39.3%	107%	17.6%	-14.1% (active)	106%	19.1%	13.8%	–	–
O=C(O)/C=C\C(=O)Nc1ccc2c(c1)Cc1cc(F)ccc1-2	100%	96.3%	86%	103%	106%	–	101%	103%	96.4%	105%	98%	–	114%	94.2%	81.3%	109%	110%	109%	90.3%	81%
O=C(Nc1ncc(Cc2ccccc2)s1)c1cc(-c2ccccc2)nc2ccccc12	94.7%	104%	92.6%	98.1%	98.2%	94.8%	98.8%	89.8%	86.7%	105%	105%	104%	98.1%	99.4%	93.7%	103%	95.4%	95.6%	–	–
CC(C)=CCC[C@](C)(O)C1CC[C@]2(C)[C@@H]1CC[C@@H]1[C@@]3(C)CC/C(=N\OCCC#N)C(C)(C)[C@@H]3CC[C@]12C (stereo partly drawn)	83.4%	65.1%	77.8%	92.4%	90.3%	–	85.8%	68.9%	89.2%	94.1%	100%	80%	–	90.3%	77.5%	72.8%	75.8%	77.5%	72.4%	60.5%
CN(C)CCOc1nc2c3cc([N+](=O)[O-])ccc3nn2c2ccccc12	25.9%	26.1%	77.1%	19.5%	21%	–	45.6%	41.8%	20.2%	93.7%	91.6%	14%	60.8%	-51.3% (active)	23.6%	31.6%	11.7%	2.34% (active)	67.3%	–
CCN1CCN(C(=O)[C@]23CC[C@@H](C)[C@H](C)[C@@H]2C2=CC[C@@H]4[C@@]5(C)C/C(=C/c6ccncc6)C(=O)C(C)(C)[C@@H]5CC[C@@]4(C)[C@]2(C)CC3)CC1	-53.2% (active)	1.6% (active)	19.5%	47.3%	15.2%	–	-12.3% (active)	43.1%	-95.3% (active)	-45.7% (active)	33.5%	28.1%	38.7%	15.2%	43.6%	-10.5% (active)	5.24% (active)	0.087% (active)	43.7%	9.04% (active)
COc1ccc(S(=O)(=O)NC2c3ccccc3CC2O)cc1OC (stereo not drawn)	102%	107%	80.1%	98.6%	102%	–	103%	96.2%	102%	114%	104%	96.1%	112%	105%	102%	92.7%	101%	103%	103%	78.8%
CN(C)C(=O)OCc1ccc2c(Cl)cc(Cl)c(O)c2n1	22.8%	94%	48%	29.7%	18.5%	–	27.4%	-4.4% (active)	15.9%	42.2%	50.1%	36.6%	64.2%	27.2%	18.6%	68%	23%	22.1%	30.5%	27.2%
O=C1c2ccccc2-c2c1c1ccncc1c(=O)n2CCCn1ccnc1	40.8%	21%	50.3%	41.5%	20.4%	–	28.5%	39.7%	6.42% (active)	88.3%	103%	49.1%	82.6%	0.133% (active)	49.9%	80.9%	18.5%	-12.7% (active)	96.8%	19.1%
COc1cc(/C=C/C(=O)c2ccc(-n3cc(CN4CCN(c5cc6c(cc5F)c(=O)c(C(=O)O)cn6C5CC5)CC4)nn3)cc2)cc(OC)c1OC	90.6%	99.2%	85.7%	76.7%	68.4%	–	79.7%	72.8%	55.7%	92%	102%	58.8%	97.8%	93.4%	68.7%	34.9%	34.6%	80.4%	80.8%	65.4%

From PubChem BioAssay (NCI)
